This note sets out measurements from PubChem BioAssay (NCATS).

Several values for one entry are separate records, joined by “and”; a condition that tells them apart may be missing. Equal values may be shown once. Results filed as inconclusive are left out. Activity calls are given as the source filed them. Unless noted, calls come from the whole dose curve; as a rule, active = well fitted curve in the direction sought with a large enough effect; inconclusive = small, poorly fitted or top-dose-only effect, or another doubt; inactive = no such curve, though single readings can be large; an effect the other way counts as inactive or inconclusive.

Assay [1] can be described thus: Cell Viability - H-4-II-E (AID 543).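 Note: cells exposed to compound for 40 hours; % is set by controls: 0 for no effect and ±100 for the full control effect; nearly all actives have a fitted effect of over 35% in size.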 Put shortly: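 CellTiter-Glo luminescence (intracellular ATP) measured after 40 h compound exposure at 37 °C in H-4-II-E rat hepatoma cells seeded at 1500/well. Values are AC50s fitted with the standard Hill equation.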
The nature of assay [2]: Cell Viability - SH-SY5Y (AID 544).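 Note: cells exposed to compound for 40 hours; nearly all actives have a fitted effect of over 55% in size.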 The following applies: SH-SY5Y neuroblastoma cell viability; viability change, negative = cytotoxic: at 92.2 µM (top of the series). In outline: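 Cytotoxicity measured via ATP-dependent luciferase luminescence (CellTiter-Glo) following 40 h, 37 °C exposure of 1500 SH-SY5Y cells per well. Concentration-response data were fitted with the standard Hill equation to give AC50.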

Assay [3] can be described thus: Cellular Toxicity (caspase-3) Jurkat (AID 655).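 Note: cells exposed to compound for 16 h at 37 °C before reading.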 The following applies: Jurkat caspase-3 activation, luminescence; caspase-3 activation: at 92.2 µM (top of the series), DMSO = 0%, tamoxifen = 100%. In outline: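 Jurkat cells (5000/well) in complete medium exposed 16 h at 37 C; caspase-3/7 activity read by Caspase-Glo luminescence after 20 min at room temperature. Normalized to DMSO and 100 uM tamoxifen; AC50 from Hill fits.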

The nature of assay [4]: Cell Viability - LYMP2-001 (AID 921).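 Note: 0% = DMSO only and full inhibition = tetraoctylammonium bromide control wells; nearly all actives have a fitted effect of over 70% in size.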 In outline: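 Human lymphoblastoid LYMP2-001 cells, 2500 per well, in complete medium, treated 24 h at 37 C. Viability from cellular ATP by CellTiter-Glo luminescence; AC50 from Hill-equation fits of qHTS concentration-response.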
Assay [5] is described as follows: MultiTox-Fluor Cytotoxicity Assay - LYMP1-003 - Live Cells (AID 962).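 Note: 0% = DMSO only and full loss = 92 µM tetraoctylammonium bromide; cytotoxic hits lower the live-cell protease signal.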 Put shortly:
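Live-cell protease activity (GF-AFC substrate, 405/510 nm, 60 min at room temperature) after 16 h, 37 C compound exposure of human lymphoblastoid LYMP1-003 cells; concentration-response fitted to the Hill equation for AC50.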

The nature of assay [6]: Cell Viability - LYMP2-004 (AID 966).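 Note: plate controls were DMSO only for no effect and tetraoctylammonium bromide control for full effect; nearly all actives have a fitted effect of over 65% in size.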 Put shortly:
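AC50 values come from Hill modelling of concentration-dependent loss of intracellular ATP, measured by CellTiter-Glo luminescence. Human LYMP2-004 lymphoblastoid cells (2500/well) were exposed to compound for 24 h at 37 C.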

Assay [7] in a line: Cell Viability - LYMP2-015 (AID 971).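 Note: 0% = DMSO only and full effect = 92 µM tetraoctylammonium bromide; nearly all actives have a fitted effect of over 55% in size.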 Put shortly: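 Cytotoxicity readout: decrease in intracellular ATP (CellTiter-Glo luminescence) in 2500 LYMP2-015 lymphoblastoid cells/well after 24 h compound exposure at 37 C. Concentration-response data fitted with the standard Hill equation to give AC50.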
The nature of assay [8]: Cell Viability - LYMP2-019 (AID 973).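 Note: 0% = DMSO alone and full effect = 92 µM tetraoctylammonium bromide; nearly all actives have a fitted effect of over 55% in size.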 In outline:
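AC50 values come from Hill-equation fits of luminescent intracellular ATP (CellTiter-Glo, 30 min, room temperature) following 24 h compound exposure at 37 C. Cells: LYMP2-019 lymphoblastoid line, 2500 per well, in complete culture medium.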

A short description of assay [9]: Cell Viability - LYMP2-021 (AID 974). Note: % is set by controls: 0 for no effect and ±100 for the full control effect; nearly all actives have a fitted effect of over 55% in size. In outline:
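AC50 values come from Hill-equation fits to CellTiter-Glo luminescence (ATP content), read after 24 hour compound exposure at 37 C of 2500 LYMP2-021 lymphoblastoid cells/well; tetraoctylammonium bromide as positive control.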

Assay [10] is described as follows: Cell Viability - LYMP2-025 (AID 976).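 Note: plate controls were DMSO only for no effect and tetraoctylammonium bromide control for full effect.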 Put shortly:
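Cytotoxicity read as loss of intracellular ATP (luciferase luminescence) after 24 h compound treatment at 37 C. Uses LYMP2-025 lymphoblastoid cells in 1536-well format; Hill-equation modelling gives AC50; tetraoctylammonium bromide as positive control.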

Assay [11] is described as follows: Cell Viability - LYMP2-006 (AID 978). Note: % is set by controls: 0 for no effect and ±100 for the full control effect; nearly all actives have a fitted effect of over 60% in size. In outline:
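Human lymphoblastoid cells (LYMP2-006), 2500/well in complete medium, were treated with compound for 24 hr at 37 C. Cellular ATP was read by CellTiter-Glo luminescence after 30 min, and AC50 values came from Hill-equation fits of concentration-response data.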

Assay [12] can be described thus: Cell Viability - LYMP2-007 (AID 979).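 Note: cells exposed to compound for 24 h before reading; 0% = DMSO only and the negative end = 92 µM tetraoctylammonium bromide; nearly all actives have a fitted effect of over 60% in size.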 In outline:
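AC50 values come from Hill-equation fits of luminescent intracellular ATP (CellTiter-Glo, 30 min, room temperature) following 24 h compound exposure at 37 C. Cells: LYMP2-007 lymphoblastoid line, 2500 per well, in complete culture medium.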

Assay [13] is described as follows: Cell Viability - LYMP2-014 (AID 983).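 Note: plate controls were DMSO only for no effect and 92 µM tetraoctylammonium bromide for full effect; nearly all actives have a fitted effect of over 50% in size.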 In outline: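 Intracellular ATP loss, read by luciferase luminescence, measures acute cytotoxicity after 24 h compound exposure of lymphoblastoid LYMP2-014 cells (2500/well, 37 C). Concentration-response data fitted to the Hill equation for AC50.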
A short description of assay [14]: Cell Viability - LYMP2-018 (AID 985).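 Note: plate controls were DMSO only for no effect and tetraoctylammonium bromide at 92 µM for full effect; nearly all actives have a fitted effect of over 50% in size.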 Put shortly: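 Viability read as CellTiter-Glo luminescence (cellular ATP) after 24 hr compound exposure at 37 C of 2500 LYMP2-018 lymphoblastoid cells/well, pre-plated 5 hr. Hill-equation modelling gave AC50.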
Assay [15] can be described thus: Cell Viability - LYMP2-020 (AID 986). In outline:
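Cytotoxicity in qHTS format: luminescent ATP readout from CellTiter-Glo after 24 h compound exposure at 37 C in complete medium. LYMP2-020 lymphoblastoid cells were seeded at 2500/well; concentration-response data fitted to the Hill equation for AC50.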

Assay [16] in a line: Cell Viability - LYMP2-022 (AID 987). In outline: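 Cytotoxicity read as decreased cellular ATP (CellTiter-Glo luminescence, 30 min room temperature) after 24 hours compound exposure of 2500 lymphoblastoid LYMP2-022 cells/well at 37 C. Concentration-response data fitted with standard Hill equation for AC50.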
Assay [17] in a line: Cell Viability - LYMP2-026 (AID 989). Note: % is set by controls: 0 for no effect and ±100 for the full control effect; nearly all actives have a fitted effect of over 50% in size. Put shortly: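 Cytotoxicity read as ATP-dependent luminescence (CellTiter-Glo, 30 min room temperature) after 24 h compound treatment at 37 C. LYMP2-026 lymphoblastoid line seeded at 2500 cells/well; AC50 derived by standard Hill equation.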
A short description of assay [18]: Cell Viability - LYMP1-002 - Assay at 40 hr (AID 994).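 Note: 0% = DMSO only and full inhibition = 92 µM tetraoctylammonium bromide; nearly all actives have a fitted effect of over 60% in size.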 In outline:
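Cytotoxicity was read as loss of cellular ATP (CellTiter-Glo luminescence) after 40 hr compound exposure at 37 C of 2500 LYMP1-002 lymphoblastoid cells per well. Concentration-response data were fitted with the standard Hill equation to give AC50.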

Assay [19] can be described thus: qHTS assay for small molecule agonists of retinoid X receptor alpha signaling (AID 588544). The following applies: HEK293T RXRa-UAS-bla, beta-lactamase reporter, 18 h; 530 nm emission. Background: qHTS replaces the single test concentration by a dilution series.
A short description of assay [20]: qHTS assay for small molecule antagonists of the retinoid-related orphan receptor gamma (ROR-gamma) signaling pathway - cell viability counter screen (AID 720652; active = well fitted curve in the direction sought with a large enough effect in the repeat runs; an effect the other way counts as inactive or inconclusive;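 note: CHO reporter cells with doxycycline-induced ROR-gamma expression; compound exposure lasted 16 hr before ATP read; % is set by controls: 0 for no effect and ±100 for the full control effect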). In outline:
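Cytotoxicity counter screen: intracellular ATP (CellTiter-Glo luminescence) measured in the doxycycline-induced CHO RORE-luciferase reporter line after 16 hr compound exposure at 37 C, 5% CO2.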

As for `Cc1ccccc1[N+](=O)[O-]`, the Potency result in assay [1], in assay [2], in assay [4], in [6], in assay [7] and in [8] was “inactive” each time. For the same molecule, the Potency result in assay [9], in assay [10], in [11], in assay [12], in [13] and in [14] was “inactive” throughout. Besides, the Potency result in [15], in assay [16], in [17], in assay [18] and in [20] was “inactive” throughout. Further, the caspase-3 activation in assay [3] was 0.646% (inactive). Besides, the result in assay [5] was inactive. Besides, in [19], the max response is -2.95%.

For `O=NN1CCCCC1`, the Potency entry in assay [1], in assay [2], in assay [4], in assay [6], in assay [7] and in assay [8] was “inactive” throughout. The Potency result in assay [9], in assay [10], in [11], in [12], in assay [13] and in assay [14] was “inactive” in each case. The Potency entry in [15], in [16], in assay [17], in assay [18] and in assay [20] was “inactive” each time. Further, in [3], the caspase-3 activation is 1.18% (inactive). Besides, the molecule was classed as inactive in assay [5]. The max response in assay [19] turned out to be 5.16%.

For the molecule `CCNCC`, the Potency result in [1], in assay [2], in assay [4], in assay [6], in assay [7] and in [8] was “inactive” in each case. The Potency result in assay [9], in [10], in assay [11], in assay [12], in assay [13] and in [14] was “inactive” each time. In addition, the Potency result in assay [15], in assay [16], in assay [17], in assay [18] and in assay [20] was “inactive” in each case. Also, the caspase-3 activation in assay [3] was 0.736% (inactive). In assay [5], the result was inactive. Besides, the max response in assay [19] is -7.47%.

Regarding `C=CC(=O)OC`, the Potency entry in assay [1], in assay [2], in assay [4], in assay [6], in [7] and in [8] was “inactive” in each case. Further, the Potency result in assay [9], in [10], in assay [11], in assay [12], in assay [13] and in assay [14] was “inactive” each time. Also, the Potency entry in assay [15], in assay [16], in assay [17], in assay [18] and in assay [20] was “inactive” throughout. The caspase-3 activation in [3] is 0.227% (inactive). In addition, in assay [5], the molecule was classed as inactive. Besides, in assay [19], the max response was -10.9%.

For `CC(Cl)(Cl)Cl`, the Potency entry in assay [1], in assay [2], in [4], in assay [6], in assay [7] and in [8] was “inactive” in each case. Further, the Potency result in assay [9], in [10], in assay [11], in [12], in [13] and in assay [14] was “inactive” in each case. In addition, the Potency entry in assay [15], in assay [16], in assay [17], in assay [18] and in assay [20] was “inactive” in each case. Also, the caspase-3 activation in assay [3] was -0.991% (inactive). Besides, the molecule was called inactive in assay [5]. Besides, the max response in assay [19] is -3.95% and -14.6%.

As to `ClCc1ccccc1`, the Potency result in [1], in assay [2], in assay [4], in assay [6], in assay [7] and in assay [8] was “inactive” each time. Besides, the Potency result in assay [9], in [10], in assay [11], in assay [12], in assay [13] and in assay [14] was “inactive” throughout. In addition, the Potency entry in [15], in assay [16], in assay [17], in assay [18] and in assay [20] was “inactive” in each case. Moreover, the caspase-3 activation in assay [3] is 0.582% (inactive). Besides, the call in [5] was inactive. Moreover, the max response in assay [19] was -0.901%.

On to `CC(=O)NNc1ccccc1`, for which the Potency entry in [1], in [2], in assay [4], in assay [6], in [7] and in [8] was “inactive” throughout. The Potency entry in assay [9], in assay [10], in [11], in assay [12], in assay [13] and in assay [14] was “inactive” throughout. For the same molecule, the Potency entry in [15], in assay [16], in assay [17], in assay [18] and in [20] was “inactive” throughout. In addition, in [3], the caspase-3 activation was 1.53% (inactive). In assay [5], the molecule was classed as inactive.
